Compounds without any hit were thinned out: in the full panel of roughly 83,000, 20% have a hit.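 Percent growth is the endpoint: 0 to 100 indicates growth inhibition (40 means 60% inhibition), 0 means no net growth, and negative values indicate cell death.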 Values without a mark were called inactive. Active and inactive are the calls of the source. The calls were made as follows: active = growth percent below 10; inactive = the rest.
Experiments:
Test in all cases: NCI-60 one-dose screen, 48 h (100 = growth as untreated, 0 = no growth, -100 = all killed)
Conditions in all cases: 10 µM
[1] = system: DU-145 prostate
[2] = system: K-562 leukemia
[3] = system: MALME-3M melanoma
[4] = system: MDA-MB-231 breast
[5] = system: SF-268 CNS
[6] = system: SF-295 CNS
[7] = system: SF-539 CNS
[8] = system: UACC-257 melanoma
[9] = system: M14 melanoma
[10] = system: HCT-15 colon
[11] = system: HT29 colon
[12] = system: SNB-75 CNS
[13] = system: SNB-19 CNS
[14] = system: U251 CNS
[15] = system: PC-3 prostate
[16] = system: SK-MEL-5 melanoma
[17] = system: UACC-62 melanoma
[18] = system: LOX IMVI melanoma
[19] = system: SK-MEL-28 melanoma

SMILES	growth [1]	growth [2]	growth [3]	growth [4]	growth [5]	growth [6]	growth [7]	growth [8]	growth [9]	growth [10]	growth [11]	growth [12]	growth [13]	growth [14]	growth [15]	growth [16]	growth [17]	growth [18]	growth [19]
CC(C)Sc1nc(NC2CC2)c(C#N)c(-c2ccccc2)n1	86.2%	90%	104%	58.9%	61%	54.9%	42%	103%	117%	101%	87.3%	81.3%	25.7%	50.6%	83%	93.1%	87.1%	80.2%	110%
O=c1[nH]c2ccc(Cl)cc2cc1CSc1ccc(Nc2nccc(-c3ccc(Cl)cc3)n2)cc1	4.82% (active)	59.3%	57.5%	47%	58.5%	105%	45.7%	96.9%	84.4%	16.3%	44.9%	101%	77.5%	21%	34.4%	97%	100%	35.8%	98.7%
Cc1ccc(C(=O)N/C(=C2/OCCN2C)[P+](c2ccccc2)(c2ccccc2)c2ccccc2)cc1	84.9%	50.4%	63.6%	65.6%	92.7%	87.3%	91.4%	49.6%	82.9%	110%	59.7%	99.9%	74.1%	75.5%	62.5%	72.2%	48.2%	44.8%	72.2%
O=C(Nc1ccc(Cl)c([N+](=O)[O-])c1)Nc1ccc(Cl)c([N+](=O)[O-])c1	18.4%	19.8%	-11.2% (active)	17.5%	18%	0.239% (active)	11.4%	36.9%	18.6%	7.01% (active)	13.1%	61.2%	10.8%	10.6%	10.4%	-26.7% (active)	3.62% (active)	-8.77% (active)	8.08% (active)
COc1cccc(-c2ccnc(/N=C(\N)Nc3ccc(S(=O)(=O)Nc4nc(C)cc(C)n4)cc3)n2)c1	111%	92%	98%	95.9%	104%	93.7%	95.2%	111%	114%	104%	106%	77.5%	101%	101%	91.2%	99.6%	102%	85.8%	112%
CC(=O)c1ccc(Nc2nc(SCCC(C)C)nc(-c3ccc(F)cc3)c2C#N)cc1	61.1%	63.9%	72.7%	24.8%	52.9%	11.5%	16.3%	106%	84.7%	63.8%	47.9%	52.3%	20.4%	2.09% (active)	80.2%	93.8%	89.8%	5.44% (active)	83.5%
COc1ccc(C(=O)/C=C/c2cc(F)cc(C(F)(F)F)c2)cc1S(N)(=O)=O	14.1%	5.44% (active)	-64.2% (active)	-90.5% (active)	20.8%	-47.5% (active)	-77.8% (active)	-9.77% (active)	-68.4% (active)	-77.9% (active)	-68.3% (active)	63.2%	-92.6% (active)	-72.9% (active)	-10.2% (active)	3.71% (active)	-55.5% (active)	-91.3% (active)	-68.4% (active)
Cc1ccc(CNC(=O)Cc2ccc3c(c2)CN(C2CCC(=O)NC2=O)C3=O)cc1 (configuration not stated)	30.2%	14.5%	-64.1% (active)	-36.7% (active)	9.5% (active)	6.35% (active)	18.6%	70.5%	-23.5% (active)	-20.1% (active)	24.6%	-16.8% (active)	4% (active)	55.5%	10.4%	-70.5% (active)	40.6%	71.4%	22%
